Activity calls are given as the source filed them. Rule for the calls: active = hit-call score of the fitted dose curve at least 0.9, where 1 is the maximum; inactive = score below 0.9.
How the values were obtained:
[1] = ATG_CRE_CIS: Attagene CIS-FACTORIAL HepG2 Assay for human cAMP Responsive Element (CRE) binding protein 3 (AID 2282926); conditions: HepG2 CRE cis-reporter, Attagene multiplexed mRNA; actives raise or lower the signal
In short: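 Assay format: transient reporter transfection of HepG2, 24 h treatment, total RNA isolation with DNase I step. Reporter abundance read by fluorescence after PCR and capillary separation; DMSO-normalised gain or loss fitting.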

[2] = biological target: CCAAT/enhancer-binding protein beta (Homo sapiens) (UniProt P17676); experiment: ATG_C_EBP_CIS: Attagene CIS-FACTORIAL HepG2 Assay for human CCAAT/Enhancer Binding Protein (C/EBP) beta (AID 2282927); conditions: HepG2 Attagene cis-factorial transcription factor reporter; actives raise or lower the signal
In short: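 RT-PCR/capillary electrophoresis fluorescence of reporter mRNA, 24 h post-dose, in HepG2 cells carrying transfected cis-promoter reporter units. Bidirectional curve fitting against DMSO baseline captures gain or loss of signal.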

[3] = ATG_CMV_CIS: Attagene CIS-FACTORIAL HepG2 Assay for human CMV (Internal Marker) (AID 2282928); conditions: HepG2 CMV promoter reporter, transcription factor profiling; actives raise or lower the signal;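 note: endpoint acts as a background internal control marker rather than a target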
In short: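 Fluorescence intensity of RT-PCR-derived reporter fragments, resolved by capillary electrophoresis, gives the signal. HepG2 liver cells bearing transfected cis-element reporters were treated 24 h; activity in either direction was fit relative to DMSO-treated controls.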

[4] = ATG_DR4_LXR_CIS: Attagene CIS-FACTORIAL HepG2 Assay for human Liver X Receptor (LXR), DR4 submotif (AID 2282929); conditions: HepG2 Attagene DR4 cis-reporter, mRNA transcription; actives raise or lower the signal
In short: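 Cells were transfected with multiple reporter transcription units, exposed to chemicals for 24 hours, then lysed for RNA. Reporter mRNA induction was measured by RT-PCR with capillary electrophoresis detection and fitted in both directions relative to DMSO.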

[5] = ATG_AP_1_CIS: Attagene CIS-FACTORIAL HepG2 Assay for human Activator Protein 1 (AP-1) (AID 2282931); conditions: HepG2 Attagene cis-factorial AP-1 reporter mRNA; actives raise or lower the signal
In short: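 Endogenous transcription-factor activity in human HepG2 liver cells is read through a cis-promoter reporter transcript, sampled 24 h after dosing. Detection uses RT-PCR with capillary electrophoresis; values come from bidirectional fitting relative to DMSO.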

[6] = ATG_AP_2_CIS: Attagene CIS-FACTORIAL HepG2 Assay for human Activator Protein 2 (AP-2) (AID 2282932); conditions: HepG2 AP-2 cis-reporter, Attagene transcription factor profiling; actives raise or lower the signal
In short: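 Cells (HepG2) transfected with promoter-driven reporter constructs, treated 24 h. Total RNA reverse-transcribed, reporter cDNA PCR-amplified, FAM-labelled by primer extension, digested, resolved by capillary electrophoresis. Activity fitted both directions versus DMSO.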

[7] = ATG_BRE_CIS: Attagene CIS-FACTORIAL HepG2 Assay for human Bone Morphogenetic Protein (BMP) Response Element (BRE) (AID 2282933); conditions: HepG2 BMP response element reporter, Attagene transcription factor profiling; actives raise or lower the signal
In short: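 Transient MRTU transfection of human HepG2 liver cells; 24 h compound treatment; total RNA isolated, reverse-transcribed, PCR-amplified, 6-FAM labelled, HpaI-cut, capillary electrophoresis. DMSO = negative control/baseline, bidirectional fit.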

[8] = biological target: Retinoic acid receptor alpha (Homo sapiens) (UniProt P10276); experiment: ATG_DR5_RAR_CIS: Attagene CIS-FACTORIAL HepG2 Assay for human Retinoic Acid Receptor Alpha (RARE), DR5 submotif (AID 2282934); conditions: HepG2 Attagene cis-factorial RARE DR5 reporter, mRNA; actives raise or lower the signal
In short: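 HepG2 cells transiently transfected with multiplexed reporter units under cis (DR5 RARE) promoters, so endogenous transcription factor activity is measured. After 24 h compound exposure, reporter mRNA is quantified by RT-PCR with fluorescent labelling and capillary electrophoresis; bidirectional fitting versus DMSO.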

[9] = biological target: Transcription factor E2F1 (Homo sapiens) (UniProt Q01094); experiment: ATG_E2F_CIS: Attagene CIS-FACTORIAL HepG2 Assay for human E2F Transcription Factor 1 (AID 2282935); conditions: HepG2 Attagene cis-reporter, E2F reporter RNA transcripts; actives raise or lower the signal
In short: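 First, HepG2 cells were transfected with reporter transcription units. Next, they were dosed for 24 h. Then RNA was isolated, converted to cDNA, PCR-amplified, FAM-labeled, HpaI-digested and analyzed by capillary electrophoresis.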

[10] = ATG_E_Box_CIS: Attagene CIS-FACTORIAL HepG2 Assay for human Enhancer Box (E-box) (AID 2282936); conditions: HepG2 E-box cis-reporter transcription, actives raise or lower the signal
In short: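 Endogenous transcription factor activity was sensed in human HepG2 liver cells through transfected cis-promoter reporter units. After 24 h of dosing, total RNA was reverse-transcribed and reporter cDNA resolved by capillary electrophoresis.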

[11] = ATG_M_61_CIS: Attagene CIS-FACTORIAL HepG2 Assay for M61 Transcription Factor (Internal Marker) (AID 2282937); conditions: HepG2 Attagene CIS-FACTORIAL M61 internal marker reporter; actives raise or lower the signal
In short: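 Cells were transfected with reporter units under cis-regulatory promoters, treated with chemicals for 24 h, then lysed for RNA. Reporter transcripts were quantified by RT-PCR and capillary electrophoresis, and activity was fitted bidirectionally against DMSO.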

[12] = ATG_EGR_CIS: Attagene CIS-FACTORIAL HepG2 Assay for human Early Growth Response 1 (EGR1) (AID 2282938); conditions: HepG2 Attagene CIS-FACTORIAL EGR reporter mRNA; actives raise or lower the signal
In short: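 Endogenous TF activity in HepG2 liver cells was gauged through cis-promoter reporter constructs transiently transfected. After 24 h dosing, reporter mRNA was quantified by RT-PCR and capillary electrophoresis, and curves fitted in both directions versus DMSO.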

[13] = ATG_M_19_CIS: Attagene CIS-FACTORIAL HepG2 Assay for M19 Transcription Factor (Internal Marker) (AID 2282939); conditions: HepG2 Attagene CIS-FACTORIAL M19 internal marker reporter; actives raise or lower the signal
In short: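 Transfect HepG2 with MRTU reporter library → dose chemical, 24 h → isolate total RNA, reverse-transcribe with oligo(dT) → PCR, 6-FAM label, HpaI cut (2 h, 37 C) → capillary electrophoresis. Bidirectional fit vs DMSO.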

[14] = ATG_Ets_CIS: Attagene CIS-FACTORIAL HepG2 Assay for human Erythroblast Transformation Specific (ETS) (AID 2282941); conditions: HepG2 ETS cis-reporter transcription, actives raise or lower the signal
In short: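 Multiplexed reporter transcript profiling: HepG2, 24 h treatment, total RNA to cDNA, PCR, 6-FAM labelling, HpaI cut, capillary electrophoresis. Gain- or loss-of-signal fitted against DMSO.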

[15] = biological target: Hepatocyte nuclear factor 3-beta (Homo sapiens) (UniProt Q9Y261); experiment: ATG_FoxA2_CIS: Attagene CIS-FACTORIAL HepG2 Assay for human Forkhead box A2 (FOXA2) (AID 2282942); conditions: HepG2 cis-reporter transcription factor activity, 24 h; actives raise or lower the signal
In short: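 Endogenous transcription factor activity was read in HepG2 cells carrying transiently transfected cis-promoter reporter units. After 24 h dosing, reporter mRNA was quantified by RT-PCR and capillary electrophoresis, and values fitted bidirectionally versus DMSO.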

[16] = ATG_FoxO_CIS: Attagene CIS-FACTORIAL HepG2 Assay for human Forkhead box O (FoxO) (AID 2282943); conditions: HepG2 Attagene cis-reporter, FoxO element, mRNA; actives raise or lower the signal
In short: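 HepG2 cells transiently transfected with cis-promoter-driven multiple reporter transcription units; 24 h after chemical dosing, reporter mRNA quantified by RT-PCR, fluorescent primer extension, HpaI digestion and capillary electrophoresis. Bidirectional fitting versus DMSO baseline.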

[17] = ATG_GATA_CIS: Attagene CIS-FACTORIAL HepG2 Assay for human GATA Binding Protein (AID 2282944); conditions: HepG2 GATA cis-element reporter, Attagene multiplex mRNA; actives raise or lower the signal
In short: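 Transient MRTU transfection, HepG2, 24 h compound exposure. Total RNA → oligo(dT) RT → PCR → 6-FAM primer extension → HpaI cut → CE. Bidirectional fit vs DMSO.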

[18] = ATG_GLI_CIS: Attagene CIS-FACTORIAL HepG2 Assay for human Zinc Finger Protein GLI1 (AID 2282945); conditions: HepG2, Attagene cis-factorial reporter mRNA, GLI element; actives raise or lower the signal
In short: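 HepG2 cells transiently transfected with cis-promoter multiplexed reporter units report endogenous transcription factor activity. After 24 h chemical exposure, reporter mRNA was quantified by RT-PCR, 6-FAM labelling, HpaI digestion and capillary electrophoresis, with bidirectional fitting against DMSO.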

[19] = ATG_ERE_CIS: Attagene CIS-FACTORIAL HepG2 Assay for Estrogen Response Element (ERE) (AID 2282940); conditions: HepG2 ERE cis-reporter, Attagene RNA transcript; actives raise or lower the signal
In short: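 Transient MRTU transfection of human HepG2; cis-element promoters; 24 h dosing; total RNA → RT (oligo dT) → PCR → 6-FAM primer extension → HpaI digest → CE fluorescence. Bidirectional fit, DMSO baseline.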

Measured: AC50

Hepatocyte nuclear factor 3-beta (Homo sapiens), sequence (Q9Y261 whole entry, looked up): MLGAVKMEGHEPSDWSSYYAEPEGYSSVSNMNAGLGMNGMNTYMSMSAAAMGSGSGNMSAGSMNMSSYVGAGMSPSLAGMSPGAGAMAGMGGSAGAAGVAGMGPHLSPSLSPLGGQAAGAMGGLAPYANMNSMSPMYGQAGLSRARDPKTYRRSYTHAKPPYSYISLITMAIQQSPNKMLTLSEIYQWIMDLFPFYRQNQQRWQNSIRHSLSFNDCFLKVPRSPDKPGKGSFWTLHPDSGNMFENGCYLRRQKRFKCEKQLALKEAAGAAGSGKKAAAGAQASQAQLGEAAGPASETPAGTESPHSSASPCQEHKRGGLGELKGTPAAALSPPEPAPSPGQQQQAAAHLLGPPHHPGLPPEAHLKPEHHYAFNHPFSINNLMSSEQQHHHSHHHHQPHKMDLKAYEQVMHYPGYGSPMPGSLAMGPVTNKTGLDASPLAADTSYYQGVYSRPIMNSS
CCAAT/enhancer-binding protein beta (Homo sapiens), sequence (P17676 whole entry, looked up): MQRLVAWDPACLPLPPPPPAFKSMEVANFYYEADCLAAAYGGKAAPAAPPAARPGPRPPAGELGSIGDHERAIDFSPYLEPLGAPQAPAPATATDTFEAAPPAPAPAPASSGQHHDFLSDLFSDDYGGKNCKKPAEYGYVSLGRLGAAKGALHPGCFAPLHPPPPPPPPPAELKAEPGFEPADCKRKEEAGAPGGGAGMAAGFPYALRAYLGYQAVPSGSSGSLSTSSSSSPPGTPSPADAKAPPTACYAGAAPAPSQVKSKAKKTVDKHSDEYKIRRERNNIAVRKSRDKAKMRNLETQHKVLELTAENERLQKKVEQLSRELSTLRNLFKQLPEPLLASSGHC
Transcription factor E2F1 (Homo sapiens), sequence (Q01094 whole entry, looked up): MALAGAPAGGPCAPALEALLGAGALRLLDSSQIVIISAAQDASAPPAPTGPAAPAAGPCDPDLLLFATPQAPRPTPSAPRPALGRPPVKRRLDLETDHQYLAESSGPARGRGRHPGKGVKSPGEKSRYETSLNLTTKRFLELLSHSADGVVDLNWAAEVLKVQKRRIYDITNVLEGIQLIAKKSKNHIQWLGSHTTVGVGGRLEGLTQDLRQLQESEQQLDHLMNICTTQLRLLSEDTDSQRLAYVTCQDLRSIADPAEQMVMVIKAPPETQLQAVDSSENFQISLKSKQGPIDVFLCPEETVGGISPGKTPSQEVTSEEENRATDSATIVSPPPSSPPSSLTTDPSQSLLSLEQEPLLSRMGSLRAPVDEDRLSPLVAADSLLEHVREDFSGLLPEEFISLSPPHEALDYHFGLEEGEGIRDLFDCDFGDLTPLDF
Retinoic acid receptor alpha (Homo sapiens), sequence (P10276 whole entry, looked up): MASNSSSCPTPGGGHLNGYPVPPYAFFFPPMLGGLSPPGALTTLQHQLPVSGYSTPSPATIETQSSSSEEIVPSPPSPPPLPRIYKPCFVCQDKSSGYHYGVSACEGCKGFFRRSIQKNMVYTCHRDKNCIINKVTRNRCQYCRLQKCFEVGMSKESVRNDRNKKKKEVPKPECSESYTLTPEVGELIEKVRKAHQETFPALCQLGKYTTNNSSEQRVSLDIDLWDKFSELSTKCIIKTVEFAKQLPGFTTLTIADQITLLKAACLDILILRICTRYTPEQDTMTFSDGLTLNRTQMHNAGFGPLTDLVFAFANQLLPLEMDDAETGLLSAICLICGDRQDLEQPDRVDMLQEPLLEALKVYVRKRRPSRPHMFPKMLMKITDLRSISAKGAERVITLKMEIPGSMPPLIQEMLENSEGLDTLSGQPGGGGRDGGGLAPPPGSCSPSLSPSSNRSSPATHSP

CC1CC(OC(=O)c2ccccc2O)CC(C)(C)C1 (stereo not drawn)
active: [3] 100 µM | [5] 69.4 µM
not listed: [19]
inactive: all other assays above

CNCCO
not listed: [8] | [16] | [19]
inactive: all other assays above

Cc1ncc([N+](=O)[O-])n1C
not listed: [7] | [8] | [9]
inactive: all other assays above

CCC/C=C/C=O
not listed: [8]
inactive: all other assays above

Source: PubChem BioAssay (EPA / NIEHS)
